Experimental findings from ChEMBL document CHEMBL4513216, “Probing the Open Global Health Chemical Diversity Library for Multistage-Active Starting Points for Next-Generation Antimalarials” (ACS Infect Dis, 2020) are described below.

In all, about 68,000 compounds went through this assay and about 2,700 (4%) showed an effect of 50% or more. The sample holds strong results, similar compounds and a random draw of the others, so the mix is not that of the screen.

The test system of this assay is Plasmodium berghei. The assay can be described thus: Screen against P. berghei liver stage (PbLuc), transformed with Luciferase, at 2uM. The note with it: tested at 2 uM. Format: functional, HepG2.
As for `COCc1ccc(C(=O)N2CCOCC2c2ccc(C)o2)cc1` (stereo unspecified), the INHIBITION is recorded as 62.13%.

On to `CC(C)c1ccc(CCC(=O)N(C)C2CCN(C)C2=O)cc1` (stereo unspecified), for which the INHIBITION came to 71.91%.

With `CN(C)c1ccc(CNC(=O)NCCc2cccs2)cn1`, the INHIBITION was found to be 9.17%.

Regarding `CCCS(=O)(=O)N1CCC2(CCN(Cc3cccc(F)c3)C2=O)C1` (stereo unspecified), the INHIBITION was determined as -25.61%.

As to `COc1cc(CN(C(=O)Nc2cccnc2OC)C2CC2)ccc1O`, the INHIBITION is -34.31%.

On to `COc1cccc(C(=O)N2CCC3(CCC(=O)N(C(C)C)C3)CC2)c1C`, for which the INHIBITION is 63.37%.

With `O=C(NCCN1CCOCC1)NCC(O)c1cccc(F)c1` (stereo unspecified), the INHIBITION is -27.69%.

Regarding `CNC(=O)[C@H]1C[C@H]2CN(Cc3cccc(C)c3)C[C@@H]1O2`, the INHIBITION is 14.09%.

`CCCS(=O)(=O)N1CCC2(CC1)CC(=O)N(Cc1cc(F)cc(F)c1)C2`: the INHIBITION amounted to 8.76%.

Turning to `CNS(=O)(=O)Cc1cccc(CNc2ccc(C#N)cn2)c1`, the INHIBITION worked out at 19.12%.

Consider `O=C(CC1CCCC1)N1CCC(c2nnc(-c3ccccn3)o2)CC1`, for which the INHIBITION came out at 9.09%.

For `CCN(Cc1noc(C)n1)C(=O)C(c1ccc(C)cc1)N(C)C` (stereo unspecified), the INHIBITION worked out at -0.28%.

Consider `Cc1nn(C)c(Cl)c1C1CCCN1CC(=O)NCc1ccco1` (stereo unspecified), for which the INHIBITION is given as 33.61%.

Consider `c1ccc(OC2COC3(CCN(CC4CC4)CC3)C2)nc1` (stereo unspecified), for which the INHIBITION was -17.63%.

On to `COc1ncnc(N)c1CNCCc1ccc(-n2cccn2)cc1`, for which the INHIBITION is 18.37%.

As to `OCc1ccc(-c2c(-c3ccccc3)ncn2CCN2CCOCC2)o1`, the INHIBITION amounted to -23.34%.

Take `CSc1nc(C)cc(N2CCC(c3ncc[nH]3)CC2)n1`: the INHIBITION came out at -69.92%.

On to `Cc1ccc(C(C)NC(=O)Cc2c(C)nc3c(c2C)c(=O)[nH]n3C)o1` (stereo unspecified), for which the INHIBITION is reported as -30.5%.

`Cc1ccc(N(C)CC(O)COCc2ccccc2F)c(C)c1` (stereo unspecified): the INHIBITION was determined as 25.92%.

In the case of `O=C1[C@@H]2CCN(Cc3ccoc3)C[C@@H]2OCCN1Cc1cccc(F)c1`, the INHIBITION is on record as 20.41%.

As to `OC(CN1CC(n2cccn2)C1)c1ccc2c(c1)OCCO2` (stereo unspecified), the INHIBITION is on record as -28.22%.

Turning to `COc1cccc2c1N(C(=O)c1ccc(C)nc1)CCC2`, the INHIBITION was 0.79%.

Take `c1cnc(NC[C@@H]2CCC[C@@H]3CN(Cc4cccnc4)C[C@@H]32)nc1`: the INHIBITION is listed as 7.08%.

Consider `CN(C)CCNC(=O)c1ccccc1NC(=O)c1cc(Cl)ccc1Cl`, for which the INHIBITION came out at 13.39%.

`CC(C)CN1CCc2[nH]cnc2C12CCN(C(=O)c1ccc[nH]1)CC2`: the INHIBITION is recorded as 22.43%.

`CC1(NC(=O)CC2CCc3ccccc32)CCOCC1` (stereo unspecified): the INHIBITION is on record as 60.15%.

For the compound `FC(F)(F)c1ccnc(N2CCCC(N3CCOCC3)C2)c1` (stereo unspecified), the INHIBITION was 60.13%.

On to `Cc1nc2cc(O)nn2c(C)c1CCC(=O)N(C)Cc1cscn1`, for which the INHIBITION is -1.73%.

`O=C(C1CC1)N1CCC2(COCc3cnc(N4CCOCC4)nc32)C1` (stereo unspecified): the INHIBITION is recorded as 29.95%.

In the case of `CCn1c(C2CCCN(Cc3ccnc4ccccc34)C2)nn(C)c1=O` (stereo unspecified), the INHIBITION was 17.48%.

For the compound `CC(C)(C)c1cn(C2CCN(C(=O)c3cnccn3)CC2)nn1`, the INHIBITION amounted to 50.4%.

`COC1COC2(CCN(Cc3cccc(Cl)c3)CC2)C1` (stereo unspecified): the INHIBITION was 23.81%.

Turning to `CN(CCOc1ccc(C#N)cc1)CC1CCS(=O)(=O)C1` (stereo unspecified), the INHIBITION was found to be 14.59%.

Consider `O=C(NCCCn1nc2ccccn2c1=O)NC1CCC(O)CC1` (stereo unspecified), for which the INHIBITION is reported as 8.3%.

In the case of `Cc1nsc(C(=O)NCCc2ccccc2)n1`, the INHIBITION came out at -7.16%.

With `CC(C)N(C(=O)CCc1cccc(F)c1)C1CCOCC1`, the INHIBITION was -7.16%.

In the case of `Cc1cc(C)n(C2CCCN(C(=O)c3cc(C(N)=O)cs3)C2)n1` (stereo unspecified), the INHIBITION stood at 20.93%.

`OC1(CN2CCc3nnc(Cc4cccnc4)n3CC2)CCCNC1` (stereo unspecified): the INHIBITION is 34.71%.

With `CCc1ccc(NC(=O)N2C[C@@H]3C[C@H](C(=O)NC4CCC4)[C@H](C2)O3)cc1`, the INHIBITION stood at 25.08%.

For `O=C(c1cnccn1)N1C[C@@H]2CCN(c3cnccn3)C[C@@H]2C1`, the INHIBITION was found to be 24.95%.

As for `CCN(Cc1ccncc1)C1CCCN(Cc2ccc(F)cc2OC)C1` (stereo unspecified), the INHIBITION amounted to 51.42%.

With `Cc1nn(C)c(Oc2ccc(Cl)cc2)c1CN1CCOC(CN)C1` (stereo unspecified), the INHIBITION was 48.21%.

Regarding `CC(C)c1noc(C(C)S(=O)(=O)Cc2nc(C3CC3)no2)n1` (stereo unspecified), the INHIBITION is on record as -17.22%.

In the case of `Cc1ncsc1-c1nc(Cc2cccs2)nn1C1CCN(C)CC1`, the INHIBITION was 43.44%.

`Cc1nc(C)c(CNCC2CCCn3ccnc32)s1` (stereo unspecified): the INHIBITION stood at 50.59%.

Turning to `CCn1cc(S(=O)(=O)Nc2nc3c(s2)CC(C)CC3)cn1` (stereo unspecified), the INHIBITION is 32.56%.

As to `CC(NCc1cccs1)c1ccc(OCc2nccn2C)cc1` (stereo unspecified), the INHIBITION was found to be 63.46%.

For `Cc1nc(CN2CCCC(NCc3sccc3C)C2)no1` (stereo unspecified), the INHIBITION was 51.94%.

As to `O=C([C@H]1C[C@H]2OCC[C@H]2N(C(=O)c2cnccn2)C1)N1CCCCO1`, the INHIBITION was determined as -1.69%.

On to `CCc1ccc(CN2CCC3(CCCN(C(=O)c4cnccn4)C3)C2)o1` (stereo unspecified), for which the INHIBITION is listed as -26.14%.

`COc1ccc(C(C)NCc2ccc(OC)c(OC)c2OC)cc1F` (stereo unspecified): the INHIBITION was found to be -6.67%.
